Data published in PubChem BioAssay AID492956 (The Scripps Research Institute Molecular Screening Center, 2010).
Among all 340,000 compounds or so, about 3,300 (0.97%) were called active. What follows is part of a selection rich in actives, with near analogues and random picks from the rest. Unmarked numbers belong to inactive results.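 How the source made its calls: active means inhibition above the mean over all tested compounds plus 3 SD (cut at about 30% in these data); inactive means the rest.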

Target: Platelet-activating factor acetylhydrolase 2, cytoplasmic (Homo sapiens) (UniProt Q99487)
Experiment: PAFAH2 enzyme inhibitors, primary screen, biochemical, fluorescence polarization, human (AID 492956);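 further: inhibitors block probe labeling of enzyme so polarization drops; 0% = enzyme with DMSO and 100% = wells lacking PAFAH2 protein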
Conditions: recombinant PAFAH2, FP-rhodamine activity probe, at 3.39 µM, hits give high values

Question: How did the inhibition turn out when `COCCNC(=O)NC(=O)COC(=O)C1(c2ccc(Cl)cc2)CC1` was run?
Answer: 13%

Question: Which inhibition does the source give for `O=C(COC(=O)c1ccc([N+](=O)[O-])o1)NC12CC3CC(CC(C3)C1)C2` here?
Answer: 59.8% (active)

Question: Which inhibition does the source give for `O=C(c1ccc(=O)[nH]c1)N(Cc1ccco1)C1(C(=O)NC2CCCCC2)CCCCC1` here?
Answer: -0.52%

Question: How did the inhibition turn out when `CN(C(=O)c1c(Cl)cnn1C)C12CC3CC(CC(C3)C1)C2` was run?
Answer: 1.24%

Question: With `OC(CN1C2=NCCCN2c2ccccc21)c1ccc(Br)cc1` (stereo unspecified) as the compound, how does the inhibition read?
Answer: 9.07%

Question: With `O=C(Nc1ccc(N2CCOCC2)cc1)c1ccc(-c2ccccc2[N+](=O)[O-])o1` as the compound, how does the inhibition read?
Answer: -11.3%

Question: `Oc1ccccc1C1=NN(c2ccccc2)C(c2ccccc2)C1` (stereo unspecified) was tested. Which inhibition did it give?
Answer: 2.45%

Question: For `O=c1ccc2c(-c3ccccc3S(=O)(=O)O)c3ccc(O)c(O)c3oc-2c1O`, which inhibition is on record?
Answer: 74.3% (active)

Question: Which inhibition does the source give for `CCc1cccc(C)c1NC(=O)COC(=O)Cc1ccsc1` here?
Answer: 7.53%

Question: How did the inhibition turn out when `CC(OC(=O)c1ccc(S(=O)(=O)N2CCOCC2)cc1)c1ccccc1` (stereo unspecified) was run?
Answer: 2.29%

Question: For `Cc1ccc(CNC(=O)COC(=O)C2CCC2)cc1`, which inhibition is on record?
Answer: 3.66%

Question: For `Cc1cccc(/C=N/NC(=O)CNc2cccc3ccccc23)n1`, which inhibition is on record?
Answer: 47.5% (active)

Question: For `COc1ccc(NC(=O)ON=C2c3ccccc3-c3ccccc32)cc1`, which inhibition is on record?
Answer: -4.24%

Question: With `CCN(CC(=O)NCc1ccc(Cl)cc1)C(=O)c1c(C)noc1C` as the compound, how does the inhibition read?
Answer: -0.36%

Question: `O=C(COC(=O)CNC(=O)c1ccccc1F)NCC(F)(F)F` was tested. Which inhibition did it give?
Answer: 1.7%

Question: With `CCc1cc(=O)oc2c(C)c(OCC(=O)N3CC[C@@]4(O)CCCC[C@H]4C3)ccc12` as the compound, how does the inhibition read?
Answer: -2.6%

Question: `Cc1nnc(NC(=O)CSc2nccn2-c2cccc(C)c2C)s1` was tested. Which inhibition did it give?
Answer: 6.92%

Question: How did the inhibition turn out when `COc1cccc(NC(=O)CN(C)C(=O)/C=C/c2cn(-c3ccccc3)nc2-c2cccs2)c1` was run?
Answer: -54.5%

Question: How did the inhibition turn out when `O=C(COC(=O)c1ccco1)Nc1ccc(Cl)cn1` was run?
Answer: 45.5% (active)

Question: Which inhibition does the source give for `CC(=O)Nc1ccc(Nc2c([N+](=O)[O-])cc(S(C)(=O)=O)cc2[N+](=O)[O-])cc1` here?
Answer: 3.4%

Question: Which inhibition does the source give for `c1coc(-c2nc3nc4ccccc4n3nc2-c2ccco2)c1` here?
Answer: 45.7% (active)

Question: Which inhibition does the source give for `COc1ccc(C(=O)C2CCCN(C(=O)c3cc4nc(C)cc(C)n4n3)C2)cc1F` (stereo unspecified) here?
Answer: -3.28%

Question: How did the inhibition turn out when `O=C(O)CCSc1nnc(-c2ccccc2)n1-c1ccccc1` was run?
Answer: -1.18%

Question: Which inhibition does the source give for `COC(=O)c1cc(C(=O)OCC(=O)Nc2cc(C)on2)cc([N+](=O)[O-])c1` here?
Answer: -6.33%

Question: `COc1ccc(S(=O)(=O)NCC(=O)NCc2cc(=O)n(C)c(=O)n2C)cc1F` was tested. Which inhibition did it give?
Answer: -4.5%

Question: Which inhibition does the source give for `O=C(Nc1cccc(S(=O)(=O)NC2=NCCC2)c1)c1ccc(F)cc1F` here?
Answer: -3.56%
